Numbering of substitutions follows the chain as printed. Whole data set: some 5,800 sequences, median “enrichment r” near 0.68, cut for the highest 2% near 11. Only a selection was taken, and the highest values are over-represented in it overall.

To fix the notation:
T1: UNK ZnF1-6 (called full-length) (human, UniProt Q9C0B0 30-357)
T1 sequence: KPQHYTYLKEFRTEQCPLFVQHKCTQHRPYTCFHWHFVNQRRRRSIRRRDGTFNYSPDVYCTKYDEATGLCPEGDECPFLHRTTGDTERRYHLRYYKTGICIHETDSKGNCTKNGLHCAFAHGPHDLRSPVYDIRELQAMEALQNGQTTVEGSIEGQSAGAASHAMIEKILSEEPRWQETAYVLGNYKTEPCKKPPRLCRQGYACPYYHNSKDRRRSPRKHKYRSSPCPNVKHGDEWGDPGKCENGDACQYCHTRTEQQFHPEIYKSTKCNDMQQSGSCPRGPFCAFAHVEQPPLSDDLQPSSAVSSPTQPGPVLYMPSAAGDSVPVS

B1: chr7:107202531:107202632:-|3pUTR|ENSG00000164597|msi1|FALSE|unique (ssRNA)
RNA: GGGAGUUCUACAGUCCGACGAUCUAUUCUGAGAACUCAUAAAUAAAAUUCAGCCAAGAUUAAUCAAUCAAUCAAUCAAUCAGUAGACGUCAGAGAUAAGCAACUUUUUUUUCCAUUUAUUUGAAAUAAUAUACAAGAAUAUAGCAACAGAGGAUUGAGCAUCA
B2: chr10:73917138:73917420:+|3pUTR|ENSG00000122861|msi1|FALSE|unique (ssRNA)
RNA: GGGAGUUCUACAGUCCGACGAUCGGAAUGUAUUAUUCUGCAGCAUGACCUGUGACCAGCACUGUCUCAGUUUCACUUUCACAUAGAUGUCCCUUUCUUGGCCAGUUAUCCCUUCCUUUUAGCCUAGUUCAUCCAAUCCUCACUCAACAGAGGAUUGAGCAUCA
B3: chr8:11323570:11323671:+|3pUTR|ENSG00000104643|unk|FALSE|unique (ssRNA)
RNA: GGGAGUUCUACAGUCCGACGAUCGAGCAUACAUAUACAAUGUGUUUCAAAUGCUGCUUGUAAAAUUAAACCAUCAUCUAGAAUAGAGUUAAUUUAUUAUAAUCAAGCUACAAAUAGGUUUUCUUAAACCAGAGAUGCACUGCCCAACAGAGGAUUGAGCAUCA
B4: chr7:137879121:137879144:-|3pUTR|ENSG00000182158|msi1_unk|FALSE|overlapping (ssRNA)
RNA: GGGAGUUCUACAGUCCGACGAUCUAAUCCCCAACCUACUUUUAGUUUUUUUGUUUUUUUUUUAUGGUUAAAAGUAACUUUUGUAGUUUAAAAAAAUCUUUCCUCUUUCAUAUAAAUAAGAAGUGGAAAUUGCCUUUUUAUUGUCAACAGAGGAUUGAGCAUCA
B5: ENSG00000186472:stop:overlap|stop_codon|ENSG00000186472|stop_codon|NA|stop_codon (ssRNA)
RNA: GGGAGUUCUACAGUCCGACGAUCUUUCUUGUAAAUGGAAAUUUUAUCAUGUGUAUAGAUUCUGUAGCAUGCUUUUCUUUAUUUAGUUUUACUUUAUUCCUUUAUUGUUCUGUUUCUUGAUUGUUUGCUUGAUUUGUUUGGUGUCAACAGAGGAUUGAGCAUCA
B6: chr11:85958428:85958534:-|3pUTR|ENSG00000073921|unk|FALSE|unique (ssRNA)
RNA: GGGAGUUCUACAGUCCGACGAUCAGAAACAAUAACUGAAAUUAACUUUUCUUUUUUUAAAAAAAAUUAUAUUCAGUUUGCAGUAGACAUUCCUUAAGUAUUUGUAUUUAUUUAUGAUUAUCAAUUUUACAUAACAUUAAUAUUCAACAGAGGAUUGAGCAUCA
B7: chr19:35623609:35623710:+|3pUTR|ENSG00000249115|unk|FALSE|unique (ssRNA)
RNA: GGGAGUUCUACAGUCCGACGAUCGCCUUCUAGUUUGUAUAGUUUCUUUUUUUACAUGUAAAUCAGCCAUUUGGAAUUUAUCCUAGCACAUGGAUCCAAUUUUGUCUUAUUUUACAUAUAUCCUAGUAGCACUUACUGAAAUUCCAACAGAGGAUUGAGCAUCA
B8: ENSG00000198589:be:win_3201|CDS|ENSG00000198589|bound_else_gene|NA|bound_elsewhere_windowed (ssRNA)
RNA: GGGAGUUCUACAGUCCGACGAUCAACUGGCAAAGAUUCAAUGACUGUCAGUGAAGUAACUGCUUCUAUAAGUUCUCCUUCAGAAGAGGAUGCCUCAGAGAUGCCAGAAUUCUUGGAUAAAUCUAUAGUAGAGGAAGAGGAAGACAACAGAGGAUUGAGCAUCA
B9: chr3:44647099:44647200:+|3pUTR|ENSG00000186448|msi1|FALSE|unique (ssRNA)
RNA: GGGAGUUCUACAGUCCGACGAUCAUUUGUAUGUAAACUACAUAAAGAACUUUCCAAAUUUAACAGUAAUAAGUAAAUACAAUUAGAAAAUAAGCAAAAGACAGACAUUUCACUGAAGUAUAGAUAGCAAAUAAGCAAAUGAAACAACAGAGGAUUGAGCAUCA
B10: chr7:137879121:137879144:-|3pUTR|ENSG00000182158|msi1_unk|total|mutant (ssRNA)
RNA: B4 RNA with U42C, A43C, U83C, A84C
B11: chr11:43342853:43342954:+|3pUTR|ENSG00000166181|msi1|FALSE|unique (ssRNA)
RNA: GGGAGUUCUACAGUCCGACGAUCCUAGUUCUGCUGAUAAAGAUCAUCAGUUUUGAAAGGUUACUGAUUUUCCUCUUCCCUCUUAGUUUUUUACCCAAUAUAUGGAGAAGAGUAAUGGUCAAUCUUAACAUUUUGUUUUAAUUGCAACAGAGGAUUGAGCAUCA
B12: chr2:224511460:224511569:-|CDS|ENSG00000036257|unk|FALSE|bound_elsewhere (ssRNA)
RNA: GGGAGUUCUACAGUCCGACGAUCGAAAGCCAGAAAUUUUUAGCAGAAAAUAGUGCUUCAGUAUAUAUAAAGAAAGUAGAAGCUAGAAUUAAUGAAGAAAUAGAACGAGUGAUGCACUGCCUUGACAAAUCAACGGAAGAACCACAACAGAGGAUUGAGCAUCA
B13: chr17:44352837:44352938:+|3pUTR|ENSG00000030582|unk|total|mutant (ssRNA)
RNA: GGGAGUUCUACAGUCCGACGAUCCUGAAGACUCUGCAGCCCUCGGGACCCCACUCGGAGGGUGCCCUCUGCUCAGGCCUCCCCCGCACCUCCCCCUAACCAAAUUCUCCCUGGACCCCAUUCUGAGCUCCCCAUCACCAUGGGCAACAGAGGAUUGAGCAUCA
B14: ENSG00000107863:be:win_1351|CDS|ENSG00000107863|bound_else_gene|NA|bound_elsewhere_windowed (ssRNA)
RNA: GGGAGUUCUACAGUCCGACGAUCGUCCAGAUACGGCAACGCAGUGUGUCCCAAGAAAGACUGGAAGAUUCUGUGCUAAUGAAGUAUUGUCCAAGAAGUGCAUCUCAAGGAGCACUGACGUCUCCAUCUGUUAGUUUUAGUAAUCAACAGAGGAUUGAGCAUCA

In the experiment the target is T1, UNK ZnF1-6 (called full-length). Put plainly: nsRBNS (natural sequence RNA bind-n-seq); RBNS binding buffer (assumed for nsRBNS): 25 mM Tris pH 7.5, 150 mM KCl, 3 mM MgCl2, 0.01% Triton X-100, 500 ug/ml BSA, 20 U/ml SUPERase-In, 4 C; UNK is unkempt and MSI1 is Musashi-1; names of the RNAs are library labels; protein concentration not given here; high values mean tight binding.
The molecule B1 registered a binding signal of 2.67 enrichment R.
In the case of B2 it was 1.54 enrichment R; in that of B3, 2.54 enrichment R.
B4 registered a binding signal of 14.9 enrichment R.
The figure for B5 is 0.541 enrichment R.
The figure for B6 is 2.18 enrichment R; for B7 it is 14.9 enrichment R.
In the case of B8 it was 0.614 enrichment R; in that of B9, 162 enrichment R; in that of B10, 0.762 enrichment R.
Molecule B11 had a binding signal of 3.5 enrichment R.
The molecule B12 yielded a binding signal of 16.7 enrichment R.
In turn, B13 yielded a binding signal of 0.732 enrichment R.
The figure for B14 is 4.38 enrichment R.
